Data taken from PubChem BioAssay.
Calls of active or inactive are those of the source.

What was measured:
[1] = test system: XIP peptide (Xip251-270) binding; test: small-molecule binders of XIP peptide, primary screen, biochemical, small-molecule microarray, fluorescence 635/667 nm, 0.1 µg/mL protein (AID 1182); details: fluorescent protein binding, 635 nm, higher = more signal, called active from +8 up or from −8 down
XIP peptide (Xip251-270) = test: small-molecule binders of XIP peptide, primary screen, biochemical, small-molecule microarray, fluorescence 635/667 nm, 0.5 µg/mL protein (AID 1183); details: small-molecule microarray binding, fluorescence 635 nm; higher = more signal
[2] = Plasmodium falciparum growth inhibition, primary screen, strain 3D7, DAPI fluorescence, 100 nL (AID 1184);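 further: parasites grown inside human red blood cells in medium with human serum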; details: P. falciparum 3D7 growth, 3 d, higher = more signal
[3] = biological target: Homeobox protein Hox-A13 (Mus musculus) (UniProt Q62424); test: inhibitors of HoxA13-DNA binding, primary screen, biochemical, fluorescence polarization, labeled oligonucleotide (AID 1185); details: 15 min, higher = more signal, called active from +8 up or from −8 down
Sequence of Homeobox protein Hox-A13 (Mus musculus) (Q62424 whole entry, looked up): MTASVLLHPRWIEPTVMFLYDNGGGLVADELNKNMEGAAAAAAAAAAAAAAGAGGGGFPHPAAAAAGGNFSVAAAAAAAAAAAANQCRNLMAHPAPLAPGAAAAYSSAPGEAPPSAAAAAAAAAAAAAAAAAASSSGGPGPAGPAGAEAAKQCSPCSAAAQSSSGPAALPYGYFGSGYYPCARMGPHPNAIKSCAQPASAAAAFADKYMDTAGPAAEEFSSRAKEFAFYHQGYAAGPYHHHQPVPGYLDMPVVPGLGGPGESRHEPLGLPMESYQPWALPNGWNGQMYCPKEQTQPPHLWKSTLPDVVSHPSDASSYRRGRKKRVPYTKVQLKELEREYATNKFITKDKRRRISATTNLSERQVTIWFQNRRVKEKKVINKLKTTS

| Compound | composite z-score [1] | composite z-score (XIP peptide (Xip251-270)) | z-score [2] | z-score [3] |
| --- | --- | --- | --- | --- |
| COC(=O)C1=C(C)[C@@H](O)[C@@H](C)[C@H](c2c(OC)c(OC)c(C)c(OC)c2OC)O1 | -0.252 (inactive) | 0.562 | -0.717 | -0.388 (inactive) |
| CO[C@@H]1COC(=O)CC=C[C@@H](C)[C@@H]2C=C[C@H](O)[C@@H](COC(=O)CCC[C@H]1C)O2 | 0.0426 (inactive) | 0.152 | 0.149 | -0.262 (inactive) |
| COc1ccc(O[C@H]2C=C[C@@H](c3ccccc3)O[C@@H]2COC(=O)CCC(C)=NOC(C)CN2CCCCc3nc(C)c(C)cc32)cc1 (stereo partly specified) | 0.422 (inactive) | -0.674 | -1.34 | -2.19 (inactive) |
| COc1ccc(O[C@H]2C=C[C@@H](c3ccccc3)O[C@@H]2COC(=O)CCC(C)=NO[C@H](C)c2cn([C@@H]3COC[C@H]3O)nn2)cc1 | 0.0628 (inactive) | 0.596 | -1.52 | -6.96 (inactive) |
| COC(=O)CC1OC1[C@H](C)[C@@H](OC)C(C)C (stereo partly specified) | -0.0835 (inactive) | -0.739 | 0.599 | -4.65 (inactive) |
| C[C@@H]1C=CCC(=O)OC[C@H](C)C(=O)N2CCC[C@H]2C(=O)OC1 | -0.318 (inactive) | 0.827 | 0.207 | -0.596 (inactive) |
| O=C1CCCC=C1C(O)CCOCc1ccccc1 (stereo unspecified) | -0.294 (inactive) | 0.0941 | -0.929 | -0.861 (inactive) |
| CCOC(=O)CCN1C(=O)[C@H]2[C@H]3[C@H](O)[C@H](O)CC(=NOC[C@@H](O)COCc4ccco4)[C@H]3CC[C@H]2C1=O | 0.378 (inactive) | 0.328 | -1.44 | -3.71 (inactive) |
| COC(=O)CC=C[C@H](C)[C@@H](OCc1ccccc1Br)C(C)C | 0.864 (inactive) | -0.039 | -0.0811 | -0.388 (inactive) |
| CC(C)CON=C1C[C@@H](O)[C@@H](O)[C@@H]2[C@@H]3C(=O)N(C[C@@H]4CCCO4)C(=O)[C@@H]3CC[C@H]12 | -0.125 (inactive) | 0.0241 | -0.421 | -1.58 (inactive) |
| C=CC[C@@H]1C=C[C@H](ON=C(C)CCN2CCc3nc(CC)c(CC)cc3C2)[C@@H](CO)O1 | 0.0621 (inactive) | -0.0738 | -0.163 | -5.51 (inactive) |
| O=C1[C@H]2[C@H]3[C@H](O)[C@H](O)CC(=NOCc4ccccc4)[C@H]3CC[C@H]2C(=O)N1c1cccc(Oc2ccccc2)c1 | 0.297 (inactive) | 0.723 | -0.835 | -1.3 (inactive) |
| CCN1C(=O)[C@H]2[C@H]3[C@H](O)[C@H](O)CC(=NO[C@@H]4O[C@H](CO)[C@@H](O)[C@H](O)[C@H]4O)[C@@H]3CC[C@H]2C1=O | -0.232 (inactive) | -0.321 | 1.82 | -0.0696 (inactive) |
| COC(=O)C1=C(C)N(Cc2ccccc2)[C@]23O[C@](C(=O)OC)(C(=O)N2[C@@H]1c1ccccc1)[C@H]1CCOC(=O)[C@H]13 | 0.303 (inactive) | -0.202 | -0.303 | -4.7 (inactive) |
| CC(C)=NOCc1cccc(-c2cc(-c3ccccc3)no2)c1 | 1.13 (inactive) | 0.326 | 2.06 | 0.515 (inactive) |
| CCOC(=O)CCN1C(=O)[C@H]2[C@H]3[C@H](O)C=CC(=O)[C@@H]3CC[C@H]2C1=O | 0.58 (inactive) | 0.0156 | -0.0439 | -0.525 (inactive) |
| O=C1C[C@@H](O)[C@@H](O)[C@@H]2[C@@H]3C(=O)N(c4cccc(Oc5ccccc5)c4)C(=O)[C@@H]3CC[C@@H]12 | -0.0811 (inactive) | 0.726 | -0.61 | -4.11 (inactive) |
| CC(C)[C@@H](OCc1ccccc1)[C@H](C)C=NO[C@H](C)c1cn([C@H](CO)Cc2ccccc2)nn1 | -0.2 (inactive) | 0.353 | 0.325 | -4.42 (inactive) |
| CC(C)=NOCc1ccc(-c2cc(-c3ccccc3)no2)cc1 | -0.191 (inactive) | -0.0722 | 0.382 | 0.736 (inactive) |
| CC(CCC(=O)OC[C@H]1O[C@H](C#Cc2ccccc2)C=C[C@@H]1Oc1ccc(C)cc1)=NOC[C@@H](O)COCc1ccco1 | -0.729 (inactive) | -0.205 | 0.177 | -3.65 (inactive) |
| C[C@H](c1ccccc1)N1C(=O)[C@H]2[C@@H]3C(=CC[C@H]2C1=O)C(=O)[C@H]1O[C@H]1[C@H]3O | -0.584 (inactive) | 0.008 | -1.23 | -6.83 (inactive) |
| O=C1[C@H]2[C@H]3[C@H](O)[C@H](O)CC(=NOCc4ccccc4)[C@H]3CC[C@H]2C(=O)N1c1ccc(F)cc1F | -0.0939 (inactive) | 0.159 | -1.08 | 1.02 (inactive) |

| Compound | composite z-score [1] | composite z-score (XIP peptide (Xip251-270)) | z-score [2] | z-score [3] |
| --- | --- | --- | --- | --- |
| CCOC(=O)[C@H](Cc1ccccc1)NC(=O)CCC1CC(OC(=O)NCc2ccc3c(c2)OCO3)CC2(CCCC(COC(=O)NCc3cccc(C(F)(F)F)c3)O2)O1 (stereo partly specified) | 0.19 (inactive) | 0.109 | -2.01 | -0.531 (inactive) |
| CC(CCN1CCCCc2nc(C)c(C)cc21)=NOC(C)CN1CCCCc2nc(C)c(C)cc21 (stereo unspecified) | 0.29 (inactive) | 0.805 | -0.883 | -5.75 (inactive) |
| CCCNC(=O)OC[C@H]1O[C@H](CCON=CC[C@@H]2C=C[C@H](OC(C)=O)[C@@H](COC(C)=O)O2)C=C[C@@H]1Oc1ccc(OC)cc1 | 0.27 (inactive) | 0.512 | -0.133 | -6.56 (inactive) |
| CCOC(=O)NN=C1C[C@@H](O)[C@@H](O)[C@@H]2[C@@H]3C(=O)N(C4CCCCC4)C(=O)[C@@H]3CC[C@H]12 | 0.67 (inactive) | 0.485 | -1.68 | -1.77 (inactive) |
| O=C1[C@H]2[C@H]3[C@H](O)[C@H](O)CC(=NO[C@@H]4O[C@H](CO)[C@@H](O)[C@H](O)[C@H]4O)[C@@H]3CC[C@H]2C(=O)N1Cc1ccc2c(c1)OCO2 | 0.297 (inactive) | 0.567 | -1.06 | -2.63 (inactive) |
| CC(=O)O[C@H]1C2=C(C(=O)[C@@H]3O[C@@H]31)[C@H]1C(C)O[C@@H]2[C@@]23C(=O)[C@@H]4O[C@@H]4[C@@H](O)C2=CO[C@H](C)[C@@H]13 (stereo partly specified) | -0.179 (inactive) | -0.697 | -0.771 | -0.465 (inactive) |
| CC(CCN1CCc2nc(-c3ccccc3)c(-c3ccccc3)cc2C1)=NO[C@H](C)c1cn([C@@H]2COC[C@H]2O)nn1 | -0.378 (inactive) | 0.175 | 0.429 | -5.45 (inactive) |
| COC(=O)[C@H](C)NC(=O)CCC1CC(OC(=O)NCCc2ccc(F)cc2)CC2(CCCC(COC(=O)NCC(c3ccccc3)c3ccccc3)O2)O1 (stereo partly specified) | 0.477 (inactive) | 0.577 | -1.32 | -4.47 (inactive) |
| CC(=O)OC[C@H]1O[C@H](CCON=C(C)CCC(=O)OC[C@H]2O[C@H](C#Cc3ccccc3)C=C[C@@H]2Oc2ccc(C)cc2)C=C[C@@H]1OC(C)=O | -0.365 (inactive) | 0.0804 | 0.724 | -2.62 (inactive) |
| CCOC(=O)[C@H](Cc1ccccc1)NC(=O)CCC1CC(OC(=O)NCCc2ccc(F)cc2)CC2(CCCC(COC(=O)NCC(c3ccccc3)c3ccccc3)O2)O1 (stereo partly specified) | -0.295 (inactive) | 0.651 | -1.39 | -4.95 (inactive) |
| CC(CCC(=O)OC[C@H]1O[C@H](C#Cc2ccccc2)C=C[C@@H]1Oc1ccc(C)cc1)=NOC[C@@H](O)[C@H]1O[C@@H]2OC(C)(C)O[C@@H]2[C@H]1O | 0.0901 (inactive) | -0.823 | -0.521 | -2.3 (inactive) |
| CC(C)[C@@H](OCc1ccccc1)[C@H](C)C=NOC[C@@H](C)[C@H](OCc1ccccc1)C(C)C | 0.468 (inactive) | -0.185 | 0.128 | 0.24 (inactive) |
| COC(=O)[C@H](C)NC(=O)CCC1CC(OC(=O)NCc2cccc3ccccc23)CC2(CCCC(COC(=O)NCCc3ccc(Cl)cc3)O2)O1 (stereo partly specified) | -0.0057 (inactive) | 0.204 | -1.79 | -1.77 (inactive) |
| COc1cccc([C@H]2Oc3ccc(OC)cc3C(=NO[C@H](C)c3cn([C@@H]4COC[C@H]4O)nn3)[C@@H]2O)c1 | 0.0524 (inactive) | -0.561 | -0.866 | -2.61 (inactive) |
| COc1ccc(O[C@H]2C=C[C@@H](c3ccccc3)O[C@@H]2COC(=O)CCC(C)=NO[C@@H](C)c2cc(-c3c(C)cc(C)cc3C)no2)cc1 | -0.491 (inactive) | -0.782 | -0.739 | -0.508 (inactive) |
| CO[C@H]1COC(=O)[C@@H]2CCCN2C(=O)[C@@H](C)COC(=O)CC=C[C@@H]1C | -0.0014 (inactive) | 0.371 | 1.2 | -0.54 (inactive) |
| CC(=O)OC[C@H]1O[C@H](CCON=C[C@@H](C)[C@H](OCc2ccccc2)C(C)C)C=C[C@@H]1OC(C)=O | 0.72 (inactive) | 0.165 | -0.219 | -4.91 (inactive) |
| C=CC[C@@H]1C=C[C@H](ON=Cc2ccc(C(=O)N3[C@H](c4ccc(C)cc4)[C@@H](C)CC[C@H]3C(=O)OC)cc2)[C@@H](CO)O1 | -0.27 (inactive) | 0.379 | 0.495 | -6.28 (inactive) |
| CC(=O)C[C@H](O)[C@@H](NC(=O)OC(C)(C)C)C(C)C | -0.0306 (inactive) | -0.161 | -1.24 | 0.787 (inactive) |
| O=C1CCCC2OC12C(O)CCc1ccccc1 (stereo unspecified) | -0.128 (inactive) | -0.213 | 0.307 | -0.663 (inactive) |
| CCN1C(=O)[C@H]2[C@H]3[C@H](O)[C@H](O)CC(=NOCC=C(C)CCC=C(C)C)[C@H]3CC[C@H]2C1=O | 1.09 (inactive) | 0.762 | 1.97 | 0.0102 (inactive) |
| CCOC(=O)CCN1C(=O)[C@H]2[C@H]3[C@H](O)[C@H](O)CC(=O)[C@H]3CC[C@H]2C1=O | -0.245 (inactive) | 0.23 | -1.18 | 0.804 (inactive) |
